# RORg inh = inhibitors of mouse ROR gamma transcriptional activity. P51450. Potency, µM (highest dose often 53.6 µM), for inactives: top-dose activity change, negative = inhibition, actives largely listed as inhibitors. hit rate 5.4% among 310,000. Drosophila S2 Gal4-RORgamma UAS-luciferase reporter, 20 h. AID 2551; further: potency means the concentration at half of the fitted maximal effect; nearly all actives have a fitted effect of over 60% in size
# Target sequence (P51450 whole entry, looked up, the tested form may be a part): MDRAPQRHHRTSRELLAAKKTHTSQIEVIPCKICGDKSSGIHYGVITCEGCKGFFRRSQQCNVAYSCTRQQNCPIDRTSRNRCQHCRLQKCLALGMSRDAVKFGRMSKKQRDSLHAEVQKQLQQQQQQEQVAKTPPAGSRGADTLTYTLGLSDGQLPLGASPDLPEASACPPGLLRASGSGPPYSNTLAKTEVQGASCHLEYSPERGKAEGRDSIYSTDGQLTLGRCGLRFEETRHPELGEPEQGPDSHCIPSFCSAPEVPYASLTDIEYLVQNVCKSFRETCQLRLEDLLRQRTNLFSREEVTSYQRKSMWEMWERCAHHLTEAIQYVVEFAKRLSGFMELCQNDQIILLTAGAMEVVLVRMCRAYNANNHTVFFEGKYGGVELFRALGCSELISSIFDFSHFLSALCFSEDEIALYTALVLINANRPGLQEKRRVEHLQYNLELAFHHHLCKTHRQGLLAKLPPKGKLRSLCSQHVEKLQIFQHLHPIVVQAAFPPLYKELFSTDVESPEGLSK
#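 Compounds are pin-transferred onto Drosophila Schneider cells expressing a copper-inducible Gal4–ROR gamma transactivation domain fusion. After 1 hr, copper sulfate is added to 700 uM final; luciferase is read 20 hr later.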
# IL1B secr inh = blocks inflammasome-driven IL-1 beta release; hit rate 4.7% among 360,000; activity change, % at 57.5 µM; THP-1 LPS/ATP IL-1B secretion, AlphaLISA, 16 h; active compounds read low; in the data active means activity change below about -50%; inconclusive means mostly about -30% to -49%
#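 THP-1 cells pretreated 1 hr with compounds (up to 57.5 uM final), then stimulated with LPS (250 ng/mL final) plus ATP (1.25 mM final); secreted IL-1B measured by AlphaLISA after 16 hr, decreased signal indicating inhibition.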
# VP16 counter = inhibits Gal4-VP16 luciferase reporter, ROR gamma counter-screen. hit rate 3.5% among 310,000. Potency, µM (highest dose often 53.6 µM), inactives show at the top dose activity, negative = inhibition, actives largely listed as inhibitors. Drosophila S2 Gal4-VP16 UAS-luciferase, luminescence, 20 h;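 further: Gal4-VP16 expression switched on by copper sulfate through the metallothionein promoter; potency means the concentration at half of the fitted maximal effect; nearly all actives have a fitted effect of over 50% in size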
# DT40 TDP1 CPT = DT40-hTDP1 cell growth loss with CPT; chicken DT40 Tdp1-/-;hTDP1 cells + 20 nM CPT, ATP luminescence, 48 h; Potency, µM (series often up to 46.2 µM), for inactives: at the top dose activity change, negative = growth inhibition, hits mostly inhibitors; hit rate 12% among 420,000; AID 686979; further: potency means the concentration at half of the fitted maximal effect; nearly all actives have a fitted effect of over 55% in size
#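 Chicken DT40 Tdp1-/- cells complemented with human TDP1, 400 cells/well, exposed to compounds plus 20 nM camptothecin for at least 48 h at 37 C; viability read as ATP content by CellTiter-Glo luminescence.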
# TDP1 cell noCPT = qHTS for Inhibitors of human tyrosyl-DNA phosphodiesterase 1 (TDP1): qHTS in cells in absence of CPT. DT40 Tdp1-/- hTDP1 cells, no CPT, ATP luminescence, 48 h. Potency, µM (highest dose often 46.2 µM), without a hit: at the top dose activity change, negative = growth inhibition, hits mostly inhibitors. hit rate 15% among 420,000. AID 686978, 2013; further: potency means the concentration at half of the fitted maximal effect; nearly all actives have a fitted effect of over 55% in size
#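 Stably hTDP1-transfected Tdp1-null chicken DT40 cells were treated with library compounds minus camptothecin and grown for at least 48 hr at 37 °C, after which cellular ATP was quantified by luminescence.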
# LDHA inh = inhibitors of human lactate dehydrogenase A; P00338; purified LDHA, NADH/diaphorase-resazurin fluorescence; active compounds read low; activity change, % (values are at about 110 or 230 µM); hit rate 0.15% among 480,000; AID 1347041; in the data active means activity change below about -30%; inconclusive means mostly about -25% to -30%;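 further: plate controls were DMSO wells for no effect and wells without enzyme for full effect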
#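 Enzyme activity of human lactate dehydrogenase 5 (2 nM; 0.06 mM NADH, 0.2 mM pyruvate, 5 min, RT) is measured via a resazurin/diaphorase fluorescence readout of residual NADH.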
# The depositor's hits bear a star; u = inconclusive; x = no result shown; [ ] = remark or other dose. Only some compounds are listed: those with a hit (about 18% of all), similar ones and a draw of the others. Unless noted, the call rests on the fitted dose curve; in most records, active means well fitted curve in the direction sought with a large enough effect; inconclusive means small, poorly fitted or top-dose-only effect, or another doubt; inactive means no such curve, though single readings can be large; an effect the other way counts as inactive or inconclusive. Unless noted, on the % scale 0 is the no-effect control and ±100 the full control effect.
SMILES,RORg inh,IL1B secr inh,VP16 counter,DT40 TDP1 CPT,TDP1 cell noCPT,LDHA inh
COc1cccc(NC(=O)CN2C(=O)COc3ccc(S(=O)(=O)N4CCCCCC4)cc32)c1,10%,-24,0%,u,u,5
O=[N+]([O-])c1cccc(-c2n[nH]c(=S)n2-c2ccc(Br)cc2)c1,10µM*,-5,0%,-18%,u,-32*
Cn1c(NCc2ccco2)nc2c1c(=O)n(Cc1ccc(Cl)c(Cl)c1)c(=O)n2C,u,u,-2%,u,18µM*,-3
C[C@@H]1CCCCO[C@@H](CN(C)Cc2ccc3c(c2)OCO3)[C@@H](C)CN([C@H](C)CO)C(=O)c2cc(N(C)C)ccc2O1,x,-25,x,-3%,-8%,3
CC(OC(=O)c1cccc(O)c1)C(=O)NC(=O)NC1CCCC1 (stereo unspecified),x,x,x,x,x,11
O=C1CC(C(=O)Nc2ccc(F)cc2)n2nc(-c3ccc(Cl)cc3)cc2N1 (stereo unspecified),x,x,x,x,x,0
COc1ccccc1N(Cc1ccccc1)S(=O)(=O)c1cccc(C(=O)O)c1,23%,23,-9%,4%,9%,-9
CC(c1ccon1)N(C)C(=O)c1cnn(-c2ncc3c(n2)-c2ccccc2CC3)c1C1CC1 (stereo unspecified),x,x,x,-11%[9.04 µM],16µM*,x
CCn1cc(CN2CCCC(C(=O)Nc3cccc(-c4cc5ccccc5[nH]4)c3)C2)cn1 (stereo unspecified),0%,-81*,3%,4%,u,0
C=CCOc1ccc(CN(C)C(=O)c2ccc(CNS(=O)(=O)c3ccc(C)c(C)c3)cc2)cc1,x,-55*,x,u,21µM*,-1
Cc1ccc(S(=O)(=O)CC(CN2CCCCC2)N2CCCCC2)cc1 (stereo unspecified),2.8µM*,-98*,-19%,u,13µM*,-4
CCCC(=O)OC1=C(C(C)=O)N(Cc2ccccc2)S(=O)(=O)c2ccccc21,x,x,x,u,u,-1
O=C(c1ccc(Cl)c([N+](=O)[O-])c1)N(Cc1ccc(F)cc1)C1CCS(=O)(=O)C1 (stereo unspecified),11%,-95*,7%,6%,u,-10
CCCn1c2ccccc2c2cnn(CC(=O)N(CCCOC(C)C)Cc3ccco3)c(=O)c21,x,x,x,16µM*,16µM*,-1
CC(C)CC(=O)O/N=C1\C(=O)N(c2ccccc2)c2ccccc21,3%,-64*,0%,21µM*,23µM*,2
NC(c1csc(NC(=O)Nc2ccc(OC(F)(F)F)cc2)n1)C1CCCCC1 (stereo unspecified),x,-112*,x,10µM*,9.2µM*,-14
CCn1nc(-c2ccc(C)c(S(=O)(=O)NC3CC3)c2)c2c(c1=O)CCCC2,x,x,x,x,x,3
COc1ccc(/C=N/O)c(OC)c1,x,x,x,x,x,-1
O=C(Nc1c2c(nc3ccccc13)CCCC2)c1ccccc1Cl,4%,49,-3%,16%,-8%,-7
Cc1ccc(COCC(CC(C)C)N2CCN(C(=O)c3cccc(C(F)(F)F)c3)CCC2=O)cc1 (stereo unspecified),u,-27,2%,u,u,2
O=S(=O)(c1ccc(Sc2ccc(Br)cc2)nc1)N1CCCCC1,x,x,x,x,x,-1
O=C(Cn1cnc2c(oc3nc4c(cc32)CCCC4)c1=O)Nc1ccccc1,-27%,14,-23%,-9%,u,0
COc1ccc2c(c1C)CCCC2,x,x,x,x,x,2
Cc1cccc(COCC(CC(C)C)N2CCN(C(=O)c3ccc(C(F)(F)F)cc3)CCC2=O)c1 (stereo unspecified),u,-54*,u,23µM*,u,1
COCc1ccc(CN2CCCC(C(=O)Nc3ccc(-c4cccc(OC)c4)cc3)C2)o1 (stereo unspecified),35%,-5,21%,u,15µM*,-1
SMILES,RORg inh,IL1B secr inh,VP16 counter,DT40 TDP1 CPT,TDP1 cell noCPT,LDHA inh
CCCNC(=O)NC(C(N)=O)C(N)=O,x,x,x,x,x,-1
Oc1cccc(/C=N/Nc2cc(N3CCCC3)nc(N3CCCC3)n2)c1,21%,-102*,-15%,u,u,20
COC(=O)C1=C(COc2ccccc2)NC(=O)NC1c1ccc(Br)cc1 (stereo unspecified),u,u,-12%,u,u,-3
CCN(CC(=O)NC(C)C)C(=O)c1ccc(SC(C)C)cc1,x,x,x,x,x,2
Cc1c(C(=O)NCC(c2ccccc2)N(C)C)oc2ccc(F)cc12 (stereo unspecified),x,x,x,x,x,2
COc1cc(OC)c(OC)cc1/C=N/NC(=O)c1cc(-c2cccn2C)n[nH]1,39%,5,-2%,-3%,2%,0
COc1ccccc1CNC(=O)CCCn1c(=O)c2ccccc2n(Cc2ccc(F)cc2)c1=O,x,x,x,16µM*,u,0
Cc1noc2nc(-c3ccccc3)cc(C(=O)NCc3ccc(N4CCOCC4)nc3)c12,x,x,x,x,x,0
CC(C)C[C@H](NC(=O)NCC(c1ccccc1)c1ccccc1)C(=O)O,x,x,x,x,x,-1
CCOC(=O)c1c(C)n(C)c2ccc(OCCN(C)C)cc12,-16%,u,-3%,-5%,8%,4
CCN(c1ccc(C)cc1C)S(=O)(=O)c1nnc(NC(=O)c2ccccc2OC)s1,x,x,x,u,16µM*,-1
Cc1ccc(N(C(=O)CCCC(=O)Nc2ccccn2)C(C(=O)NC2CCCC2)c2ccc(O)cc2)cc1C (stereo unspecified),22%,-75*,-6%,u,u,-11
COc1cc(O)c(C(=O)/C=C\c2ccc3c(c2)OCO3)c(OC)c1,3%[10 µM],x,u,x,x,x
CCN(Cc1ccccc1)S(=O)(=O)c1ccc(C(=O)N(CCCN(C)C)c2nc3cc(C)cc(C)c3s2)cc1,x,-100*,x,23µM*,12µM*,-2
CCCCNC(=O)Cn1nnc(-c2ccccc2)c1COc1ccc(C(C)=O)cc1,x,1,x,-26%,u,-4
CCOc1ccc(/C=C/c2nc(C#N)c(N(C)C)o2)cc1,x,x,x,16µM*,15µM*,5
COc1ccc(/C=N/NC(=O)c2ccoc2C)cc1COc1c(C)cccc1C,11µM*,6,u,12µM*,15µM*,-3
O=C(CSc1ccc(Cl)cc1)Nn1cnnc1,-14%,-5,1%,18µM*,u,15
Cc1ccc2c(c1)=N/C(=N\c1[nH]c(O)c3ccccc13)N=2,x,-102*,x,4.1µM*,3.7µM*,-3
O=S(=O)(Cc1ccc(Cl)cc1)c1nc2ccccc2nc1N1CCCCC1,x,x,x,x,x,6
CC(NC(=O)c1sc2ncccc2c1-n1cccc1)c1ccccc1 (stereo unspecified),x,x,x,u,23µM*,-3
CCNc1c(NS(=O)(=O)c2ccc(F)c(F)c2)c(=O)oc2ccccc12,x,x,x,x,x,-6
CCn1c(SCc2ccccc2F)nc(=O)c2c(C(=O)OC)cc(C3CC3)nc21,x,x,x,16µM*,u,7
Oc1ccc(/C=N/Nc2cc(N3CCOCC3)nc(N3CCOCC3)n2)cc1,x,u,x,16µM*,21µM*,13
CCN(CC)Cc1ccccc1CNC(=O)c1cc2cccc(OC)c2oc1=O,x,x,x,x,x,20
CCc1cc2c(C)ccc(C)c2nc1SCC(=O)Nc1c[nH]c(=O)[nH]c1=O,-12%,71,-3%,u,12µM*,-3
Cn1c(SCC(=O)Nc2ccc(Cl)cn2)nnc1C1CC1,31%,-78*,4%,-1%,24%,-9
